For 17 molecules, inhibition results are on record in ChEMBL document CHEMBL1961873, “Compounds: GSK PKIS; Assays: Nanosyn kinase panel” (2012).

Experiment [1] has as its target T1, Tyrosine-protein kinase receptor TYRO3 (Homo sapiens) (UniProt Q06418).
T1 sequence (whole entry): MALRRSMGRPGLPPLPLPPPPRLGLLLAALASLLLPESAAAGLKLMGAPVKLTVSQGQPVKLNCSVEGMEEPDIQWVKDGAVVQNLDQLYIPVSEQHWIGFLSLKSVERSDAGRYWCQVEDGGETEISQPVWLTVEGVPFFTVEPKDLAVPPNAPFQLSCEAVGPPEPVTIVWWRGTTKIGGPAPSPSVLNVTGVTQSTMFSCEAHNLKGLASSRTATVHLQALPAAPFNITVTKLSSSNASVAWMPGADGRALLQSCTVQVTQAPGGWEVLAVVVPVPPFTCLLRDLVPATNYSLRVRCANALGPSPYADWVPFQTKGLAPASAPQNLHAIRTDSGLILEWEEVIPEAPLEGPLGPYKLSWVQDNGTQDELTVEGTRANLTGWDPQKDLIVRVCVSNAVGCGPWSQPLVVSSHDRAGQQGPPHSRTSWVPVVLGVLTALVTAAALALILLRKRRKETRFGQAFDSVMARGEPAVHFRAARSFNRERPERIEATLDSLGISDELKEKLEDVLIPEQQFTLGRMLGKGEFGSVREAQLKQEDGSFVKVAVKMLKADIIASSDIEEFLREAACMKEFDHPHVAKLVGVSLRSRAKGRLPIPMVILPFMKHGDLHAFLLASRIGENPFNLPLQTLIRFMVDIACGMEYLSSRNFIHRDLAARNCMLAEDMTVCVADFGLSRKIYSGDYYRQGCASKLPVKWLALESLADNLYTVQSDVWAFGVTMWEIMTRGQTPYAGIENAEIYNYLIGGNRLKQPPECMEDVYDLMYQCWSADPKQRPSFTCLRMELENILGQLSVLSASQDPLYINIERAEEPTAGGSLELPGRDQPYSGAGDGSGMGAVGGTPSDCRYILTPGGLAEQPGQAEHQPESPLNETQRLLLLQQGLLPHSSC
Conditions: at 1 µM.

Experiment [2] deals with Tyrosine-protein kinase Yes (Homo sapiens) (UniProt P07947). Conditions: at 0.1 µM.
The target is the same in experiment [3]. Conditions: at 1 µM.
The target in experiment [4] is T2, Tyrosine-protein kinase ZAP-70 (Homo sapiens) (UniProt P43403).
T2 sequence (whole entry): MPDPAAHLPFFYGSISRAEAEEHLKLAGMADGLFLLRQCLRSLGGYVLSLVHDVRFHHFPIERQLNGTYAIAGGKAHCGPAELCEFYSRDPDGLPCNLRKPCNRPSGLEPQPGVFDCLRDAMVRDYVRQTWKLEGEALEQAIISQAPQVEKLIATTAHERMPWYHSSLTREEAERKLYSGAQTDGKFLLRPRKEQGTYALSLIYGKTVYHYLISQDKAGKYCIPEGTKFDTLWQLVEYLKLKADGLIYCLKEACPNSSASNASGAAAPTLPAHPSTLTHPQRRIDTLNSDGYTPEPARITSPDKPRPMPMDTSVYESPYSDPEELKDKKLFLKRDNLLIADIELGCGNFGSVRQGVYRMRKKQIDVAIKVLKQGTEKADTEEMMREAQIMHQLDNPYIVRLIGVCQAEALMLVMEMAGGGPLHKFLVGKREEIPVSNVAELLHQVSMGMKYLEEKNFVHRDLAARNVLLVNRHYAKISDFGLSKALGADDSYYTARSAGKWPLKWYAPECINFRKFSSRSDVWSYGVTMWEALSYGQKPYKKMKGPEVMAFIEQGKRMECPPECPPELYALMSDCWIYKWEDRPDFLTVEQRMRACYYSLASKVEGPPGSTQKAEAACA
Conditions: at 0.1 µM.

Experiment [5] concerns the target T2, Tyrosine-protein kinase ZAP-70 (Homo sapiens). Conditions: at 1 µM.
For experiment [6], the target named is Serine/threonine-protein kinase B-raf (Homo sapiens) (UniProt P15056). Conditions: at 0.1 µM.
Experiment [7] has the same target. Conditions: at 1 µM.
Experiment [8] deals with Serine/threonine-protein kinase B-raf (Homo sapiens), P15056 [V600E]. Conditions: at 0.1 µM.
For experiment [9] the test system is unchanged. Conditions: at 1 µM.
In experiment [10] the target is RAF proto-oncogene serine/threonine-protein kinase (Homo sapiens) (UniProt P04049). Conditions: at 0.1 µM.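 Also: values are mean CRAF kinase inhibition from profiling of the GSK Published Kinase Inhibitor Set.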
Sequence of RAF proto-oncogene serine/threonine-protein kinase (Homo sapiens) (P04049 whole entry): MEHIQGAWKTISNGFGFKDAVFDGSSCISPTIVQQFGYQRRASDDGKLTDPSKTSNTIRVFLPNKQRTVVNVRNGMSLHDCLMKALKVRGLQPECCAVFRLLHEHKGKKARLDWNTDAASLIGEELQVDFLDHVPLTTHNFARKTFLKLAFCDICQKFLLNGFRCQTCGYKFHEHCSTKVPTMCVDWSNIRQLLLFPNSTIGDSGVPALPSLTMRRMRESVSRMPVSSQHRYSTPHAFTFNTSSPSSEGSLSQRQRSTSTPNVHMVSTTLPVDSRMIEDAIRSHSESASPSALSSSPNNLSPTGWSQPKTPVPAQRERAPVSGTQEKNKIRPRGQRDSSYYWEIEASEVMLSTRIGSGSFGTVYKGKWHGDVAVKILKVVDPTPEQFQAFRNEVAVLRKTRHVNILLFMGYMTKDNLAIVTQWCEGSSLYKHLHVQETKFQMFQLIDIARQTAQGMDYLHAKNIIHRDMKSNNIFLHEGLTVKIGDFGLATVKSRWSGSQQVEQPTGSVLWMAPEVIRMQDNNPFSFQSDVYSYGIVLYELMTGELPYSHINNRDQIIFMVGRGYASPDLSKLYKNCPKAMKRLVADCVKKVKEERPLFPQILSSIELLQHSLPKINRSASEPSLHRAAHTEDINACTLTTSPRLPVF

Sequence of Serine/threonine-protein kinase B-raf (Homo sapiens) (P15056 whole entry): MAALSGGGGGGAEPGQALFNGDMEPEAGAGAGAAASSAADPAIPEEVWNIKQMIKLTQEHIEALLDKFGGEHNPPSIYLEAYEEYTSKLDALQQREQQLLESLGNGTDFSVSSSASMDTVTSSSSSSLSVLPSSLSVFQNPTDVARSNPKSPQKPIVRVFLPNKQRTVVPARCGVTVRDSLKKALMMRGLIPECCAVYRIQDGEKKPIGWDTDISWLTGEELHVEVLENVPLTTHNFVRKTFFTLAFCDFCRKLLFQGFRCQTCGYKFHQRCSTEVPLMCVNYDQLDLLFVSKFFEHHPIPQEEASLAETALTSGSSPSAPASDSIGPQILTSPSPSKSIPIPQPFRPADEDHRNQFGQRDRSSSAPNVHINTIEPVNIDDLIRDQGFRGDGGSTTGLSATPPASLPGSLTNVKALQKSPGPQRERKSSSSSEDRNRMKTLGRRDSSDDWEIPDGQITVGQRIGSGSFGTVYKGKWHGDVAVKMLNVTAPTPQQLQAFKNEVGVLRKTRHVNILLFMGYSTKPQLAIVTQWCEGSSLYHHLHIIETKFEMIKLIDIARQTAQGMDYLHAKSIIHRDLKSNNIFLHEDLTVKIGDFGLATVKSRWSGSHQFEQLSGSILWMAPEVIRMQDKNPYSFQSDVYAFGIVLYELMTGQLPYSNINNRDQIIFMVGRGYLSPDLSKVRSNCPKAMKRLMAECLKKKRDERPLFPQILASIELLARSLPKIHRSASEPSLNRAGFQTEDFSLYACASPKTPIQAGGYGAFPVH
Sequence of Tyrosine-protein kinase Yes (Homo sapiens) (P07947 2-543 limits assumed): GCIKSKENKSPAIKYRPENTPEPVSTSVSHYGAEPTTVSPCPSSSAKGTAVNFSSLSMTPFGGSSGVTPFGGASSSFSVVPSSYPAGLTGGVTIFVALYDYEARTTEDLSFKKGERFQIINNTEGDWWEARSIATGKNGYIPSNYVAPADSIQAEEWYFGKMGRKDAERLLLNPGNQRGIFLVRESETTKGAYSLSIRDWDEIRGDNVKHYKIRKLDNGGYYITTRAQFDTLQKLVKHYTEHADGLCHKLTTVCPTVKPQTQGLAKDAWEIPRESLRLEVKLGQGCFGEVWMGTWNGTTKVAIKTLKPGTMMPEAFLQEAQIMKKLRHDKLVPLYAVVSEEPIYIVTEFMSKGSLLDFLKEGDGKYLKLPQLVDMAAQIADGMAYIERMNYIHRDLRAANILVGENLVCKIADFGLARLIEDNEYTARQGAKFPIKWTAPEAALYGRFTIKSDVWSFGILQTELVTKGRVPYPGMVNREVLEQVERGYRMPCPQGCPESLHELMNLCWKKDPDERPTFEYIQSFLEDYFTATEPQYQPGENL
Sequence of Serine/threonine-protein kinase B-raf (Homo sapiens), P15056 [V600E] (P15056 whole entry V600E): as the sequence (P15056 whole entry) above, with V600E counted along it

For `NS(=O)(=O)c1cccc(-c2cc3ccncc3cc2OCc2ccccc2)c1`, the inhibition (usually the drop in the measured response relative to a control, in per cent) stood at 3.23% in experiment [1]; 0.88% in experiment [2]; 2.73% in [3]; 2.48% in [4]; 4.15% in experiment [5]; 6.76% in experiment [6]. Also, the inhibition is 6.57% in experiment [7], 5.8% in experiment [8], 5.78% in experiment [9] and 2.97% in experiment [10].

Turning to `c1ccc(Cc2nc3ccc(Nc4ncnc5ccccc45)cc3[nH]2)cc1`, the inhibition in experiment [1] is 3.79%; in experiment [2] it was 1.02%; in experiment [3], 9.72%; in experiment [4], 1.42%; in [5], -1.31%; in experiment [6], 4.95%. Moreover, the inhibition was determined as 6.09% in experiment [7], 4.48% in experiment [8], 5.36% in experiment [9] and 3.87% in experiment [10].

With `NC(=O)c1cccc(Nc2nccc(Nc3cccc(F)c3)n2)c1`, the inhibition is 57% in experiment [1]; 4.5% in experiment [2]; 22.5% in [3]; -0.99% in experiment [4]; 4.21% in [5]; 0.82% in [6]. The inhibition came out at 3.59% in experiment [7], 1.61% in [8], 3.25% in experiment [9] and 0.33% in experiment [10].

`N#Cc1c(NC(=O)c2ccccc2F)sc2c1CCCC2`: the inhibition in experiment [1] was -1.16%; in [2], 2.43%; in experiment [3], -1.67%; in experiment [4], -3.51%; in experiment [5] it was 0.2%; in experiment [6], -1.34%. The inhibition in experiment [7] was -1.56%; in experiment [8], -0.04%; in experiment [9], 1.18%; in experiment [10], -2.08%.

Take `Cc1ccc2c(-c3ccnc(Nc4ccc5c(c4)OCCO5)n3)c(-c3ccc(C(F)(F)F)cc3)nn2n1`: the inhibition is 2.41% in experiment [1]; 6.79% in experiment [2]; 46.8% in experiment [3]; -2.2% in [4]; 1.38% in experiment [5]; 0.83% in [6]. In addition, the inhibition in [7] came out at 1.14%; in experiment [8], 0.62%; in [9], 1.44%; in [10], 4.51%.

On to `NS(=O)(=O)c1ccc(NC=C2C(=O)Nc3ccc4ncsc4c32)cc1`, for which the inhibition came to 42.4% in experiment [1]; 9.65% in [2]; 41.5% in [3]; 3.29% in experiment [4]; 11.9% in experiment [5]; 15.4% in experiment [6]. For the same molecule, the inhibition amounted to 60.5% in experiment [7], 16.6% in experiment [8], 61.2% in experiment [9] and 11.6% in experiment [10].

Consider `Cc1ccc2c(-c3ccnc(Nc4cccc(C(F)(F)F)c4)n3)c(-c3ccccc3)nn2n1`, for which the inhibition in [1] worked out at 17.5%; in experiment [2], 53.8%; in experiment [3], 91.8%; in experiment [4], 0.09%; in [5] it was 2.06%; in experiment [6], 6.35%. Moreover, the inhibition in experiment [7] was found to be 14.1%; in experiment [8], 4.17%; in [9], 8.85%; in [10], 4.15%.

For the molecule `COc1cc2ncnc(Nc3ccc(C)c(O)c3)c2cc1OC`, the inhibition came out at 34.5% in [1]; 8.25% in experiment [2]; 42% in experiment [3]; 3.61% in [4]; 1.79% in [5]; 8.83% in experiment [6]. Moreover, the inhibition in [7] was found to be 10%; in experiment [8], 7.72%; in experiment [9], 9.15%; in [10], 1.3%.

In the case of `Nc1ccc(C#Cc2cncnc2Nc2ccc(OCc3cccc(F)c3)c(Cl)c2)cc1`, the inhibition in [1] was 3.64%; in experiment [2], 1.94%; in [3] it was 8.1%; in experiment [4], -0.01%; in experiment [5] it was -1.74%; in [6] it was 4.78%. The inhibition in experiment [7] was 3.99%; in experiment [8], 4.21%; in experiment [9], 3.42%; in experiment [10] it was -3.06%.

Regarding `C[C@@H](Oc1cc(-n2cnc3ccc(OC[C@@H](O)CO)cc32)sc1C(N)=O)c1ccccc1Cl`, the inhibition is 1.84% in experiment [1]; -2.39% in experiment [2]; 4.27% in experiment [3]; -0.38% in [4]; -0.42% in experiment [5]; -1.12% in experiment [6]. Further, the inhibition was -0.85% in experiment [7], -2.35% in [8], 0.01% in experiment [9] and -4.77% in experiment [10].

`COC(=O)c1ccc2c(c1)C(=Cc1cc(Br)c(O)c(Br)c1)C(=O)N2`: the inhibition turned out to be 12.4% in [1]; 0.08% in experiment [2]; 12.2% in experiment [3]; 3.31% in experiment [4]; 5.41% in experiment [5]; 9.11% in experiment [6]. The inhibition in experiment [7] was found to be 19.7%; in experiment [8] it was 7.27%; in experiment [9], 18.2%; in [10] it was 3.01%.

Consider `[O-][S+]1CCN(Cc2ccc(-c3ccc4ncnc(Nc5ccc(OCc6ccccc6)c(Cl)c5)c4c3)o2)CC1`, for which the inhibition was 2.86% in experiment [1]; 6.47% in experiment [2]; 39.1% in [3]; -3.44% in experiment [4]; 1.8% in [5]; 3.08% in [6]. Also, the inhibition in [7] is 3.86%; in experiment [8], 2.34%; in [9], 3.29%; in experiment [10] it was -1.87%.

`NS(=O)(=O)c1ccc(-c2cc3ccncc3cc2OCc2ccccc2)cc1`: the inhibition in [1] is 4.23%; in experiment [2], 3.11%; in [3], 3.16%; in [4], 0.37%; in experiment [5], -0.77%; in [6] it was 4.65%. Moreover, the inhibition in [7] amounted to 6.35%; in experiment [8], 5.61%; in experiment [9], 4.49%; in [10] it was 2.9%.

In the case of `N#Cc1cccc(Nc2nccc(-c3cnn4ncccc34)n2)c1`, the inhibition in experiment [1] worked out at 47.8%; in experiment [2], 5.64%; in experiment [3] it was 37%; in [4], 3.19%; in [5], 13.3%; in [6], 19.5%. In addition, the inhibition in [7] was 65.2%; in [8] it was 18.8%; in [9], 65%; in experiment [10], -0.47%.

Take `NS(=O)(=O)c1cccc(Nc2cc(-c3ccc(F)cc3)n[nH]2)c1`: the inhibition in experiment [1] stood at 19.7%; in experiment [2] it was 2.67%; in [3] it was 12.1%; in [4] it was 1.39%; in experiment [5] it was 2.54%; in experiment [6], 5.14%. In addition, the inhibition in experiment [7] amounted to 4.96%; in experiment [8], 3.81%; in experiment [9] it was 5.31%; in experiment [10], 0.49%.

As to `C[C@@H](Oc1cc(-n2cnc3ccc(OCC4CCN(C)CC4)cc32)sc1C(N)=O)c1ccccc1C(F)(F)F`, the inhibition is 6.92% in experiment [1]; 4.36% in experiment [2]; 13.2% in experiment [3]; -2.7% in experiment [4]; -1.19% in experiment [5]; -0.94% in [6]. For the same molecule, the inhibition in [7] was -2.8%; in experiment [8], -0.73%; in experiment [9] it was 0.84%; in [10], 12.6%.

For `NS(=O)(=O)c1ccc(Nc2cc(-c3cccc(O)c3)n[nH]2)cc1`, the inhibition turned out to be 9.19% in [1]; 2.39% in [2]; 5.84% in [3]; 4.04% in experiment [4]; 6.29% in experiment [5]; 7.97% in experiment [6]. Also, the inhibition is 8.05% in experiment [7], 6.98% in experiment [8], 6.29% in experiment [9] and 1.44% in experiment [10].
